Screening results as filed in PubChem.
PLCg1 inh: PLC-gamma1 (human) inhibition, primary screen | purified PLC-gamma1, fluorogenic substrate, fluorescence | inhibition, % at 12.2 µM | actives 0.84% (n = 370,000); in the data active = inhibition above about 9.5%
Cardio protect: protects H9c2 cardiomyocytes from peroxide injury | H2O2 injury protection, ATPLite, 2 h | protection from H2O2 cell death, % at 20 µM | actives 0.63% (n = 360,000) | AID 588492;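 active = compounds giving at least 50% protection of heart cells from peroxide-induced death in the single-dose screen, raw or plate-pattern-corrected value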
PLC-beta3 inh: blocks human PLC-beta3 enzyme activity; Purified PLC-beta3, fluorogenic substrate, fluorescence; Q01970; AID 720704; inhibition, % at 12.2 µM; actives 0.18% (n = 370,000); in the data active = inhibition above about 11%
Target sequence (Q01970 whole entry, looked up): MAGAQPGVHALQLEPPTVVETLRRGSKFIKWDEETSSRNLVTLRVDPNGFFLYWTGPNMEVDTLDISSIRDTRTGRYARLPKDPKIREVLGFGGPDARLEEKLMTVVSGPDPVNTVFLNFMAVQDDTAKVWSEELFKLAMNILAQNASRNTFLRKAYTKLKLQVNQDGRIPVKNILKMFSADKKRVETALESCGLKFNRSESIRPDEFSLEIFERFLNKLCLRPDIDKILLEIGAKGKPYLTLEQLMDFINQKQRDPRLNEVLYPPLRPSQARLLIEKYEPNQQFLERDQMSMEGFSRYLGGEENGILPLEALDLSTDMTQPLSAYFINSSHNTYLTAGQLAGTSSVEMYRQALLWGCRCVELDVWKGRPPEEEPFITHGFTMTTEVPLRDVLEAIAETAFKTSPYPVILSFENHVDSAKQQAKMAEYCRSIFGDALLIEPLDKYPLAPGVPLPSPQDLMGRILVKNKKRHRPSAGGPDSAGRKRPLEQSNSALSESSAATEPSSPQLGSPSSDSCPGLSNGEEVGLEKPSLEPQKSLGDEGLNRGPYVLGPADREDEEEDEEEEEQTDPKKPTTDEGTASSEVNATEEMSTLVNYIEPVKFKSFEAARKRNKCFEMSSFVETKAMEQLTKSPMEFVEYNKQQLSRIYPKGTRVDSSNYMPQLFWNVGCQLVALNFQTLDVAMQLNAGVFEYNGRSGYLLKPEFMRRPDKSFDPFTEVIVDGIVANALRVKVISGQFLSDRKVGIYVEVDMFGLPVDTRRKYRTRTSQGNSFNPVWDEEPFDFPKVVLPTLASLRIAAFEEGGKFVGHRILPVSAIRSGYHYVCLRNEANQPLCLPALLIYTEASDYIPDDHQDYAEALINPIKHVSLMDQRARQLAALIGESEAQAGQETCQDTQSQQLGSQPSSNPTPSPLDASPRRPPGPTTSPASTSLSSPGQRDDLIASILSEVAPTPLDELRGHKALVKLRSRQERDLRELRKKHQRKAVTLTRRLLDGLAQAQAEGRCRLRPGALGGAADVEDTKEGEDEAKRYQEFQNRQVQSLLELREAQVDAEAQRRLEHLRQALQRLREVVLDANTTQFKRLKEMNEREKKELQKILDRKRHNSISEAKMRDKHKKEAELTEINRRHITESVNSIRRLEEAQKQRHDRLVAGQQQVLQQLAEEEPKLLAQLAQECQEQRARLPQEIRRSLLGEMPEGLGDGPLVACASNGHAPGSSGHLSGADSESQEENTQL
FAS-TE inh: blocks the thioesterase domain of human fatty acid synthase; P49327; recombinant FAS-TE, OMFH fluorogenic substrate, fluorescence endpoint; inhibition, % at 15 µM; actives 0.67% (n = 360,000); AID 602261;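 active = compounds whose normalised, plate-corrected inhibition of enzyme fluorescence in the single-dose primary screen is 50% or more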
Hits are given with their value; 0 = inactive; - = no result given. Hits are enriched below; roughly 2.2% of the tested compounds scored in any of these assays.

SMILES	PLCg1 inh	Cardio protect	PLC-beta3 inh	FAS-TE inh
O=c1cc(CN2CCN(S(=O)(=O)c3cccc(Cl)c3)CC2)c2ccc(O)cc2o1	0	54	0	0
O=C(O)c1ccccc1NC(c1ccccc1)c1ccc2cccnc2c1O (stereo unspecified)	0	59	0	0
CC(NCc1cccc(OCc2ccccc2)c1)C(O)c1ccccc1 (stereo unspecified)	0	0	0	0
COc1ccc(Nc2nc(C(=O)N3CCc4cc(OC)c(OC)cc4C3)cs2)cc1	0	74	0	0
COc1cccc(-c2nnc(NC(=O)c3ccc(S(=O)(=O)N4CC(C)OC(C)C4)cc3)o2)c1 (stereo unspecified)	0	56	0	0
CC[C@]12c3[nH]c4ccccc4c3CCN1C(=O)C(CC(=O)NCCC1=CCCCC1)C[C@@H]2C(=O)N1CCN(C(=O)C2CC2)CC1 (stereo partly specified)	0	0	0	0
COC(=O)[C@@]12CCCCC3=C1N(CCC3)C(=O)[C@H]2CC(=O)N1CCSCC1	0	-	0	-
O=C(Oc1cccc(/C=N/Nc2nc(N3CCOCC3)nc(N3CCOCC3)n2)c1)c1ccco1	0	0	0	0
CCCCCCCC1c2c(c(C)c(C)oc2=O)Oc2c(C)c(C)oc(=O)c21	0	0	0	0
COc1ccc(C(=O)/C(C#N)=N/Nc2ccccc2[N+](=O)[O-])cc1	0	0	0	0
COc1ccc(CC(C)N2CCN(Cc3ccccc3)CC2)cc1OC (stereo unspecified)	-	0	-	0
CCC(c1nc2ccccc2[nH]1)N(Cc1cccnc1)C(=O)c1cc(-c2ccccc2)on1 (stereo unspecified)	0	0	0	0
CC(=O)c1c(C)oc2ccc(NS(=O)(=O)c3ccc(O)c(C(=O)O)c3)cc12	11	0	0	0
CCC1CCCCN1S(=O)(=O)c1ccc(C(=O)Nc2nnc(-c3cccs3)o2)cc1 (stereo unspecified)	-	75	-	0
COC(=O)C1CN(Cc2ccccc2)CCS(=O)(=O)N1Cc1ccc(C(F)(F)F)cc1 (stereo unspecified)	0	-	0	-
C=CCCC1CN(CC=C)S(=O)(=O)c2c(F)cccc2O1 (stereo unspecified)	0	-	0	-
CC(NS(=O)(=O)c1ccccc1)C1COc2ccccc2O1 (stereo unspecified)	0	0	0	0
COc1cc(/C=N/NC(=O)c2cnn3c(C)cc(-c4ccccc4)nc23)ccc1O	0	76	0	0
O=c1[nH]c2ccccc2c2ccccc12	0	71.2	0	0
COc1cc2c(cc1OC)C(c1ccc3c(c1)OCO3)C1=C(CC(C)(C)CC1=O)N2 (stereo unspecified)	0	72	0	0
CCC(C)N(C(C)CC)S(=O)(=O)c1ccc2[nH]c(=O)oc2c1 (stereo unspecified)	0	-	0	-
CC(=O)NC(c1cc(F)c2cccnc2c1O)C1CC1 (stereo unspecified)	0	55	0	0
Cc1cc(NS(=O)(=O)c2ccc(NC(=O)CSc3nnc(-c4ccccn4)n3Cc3ccco3)cc2)nc(C)n1	0	-	0	-
COc1ccc(N(CC(=O)Nc2ccc3c(c2)OCCO3)S(=O)(=O)c2cccc(C)c2)cc1	0	0	0	0
COc1nc(Nc2nc3ccccc3c(=O)[nH]2)nc2ccc(C)cc12	13.6	0	0	0
SMILES	PLCg1 inh	Cardio protect	PLC-beta3 inh	FAS-TE inh
CS(=O)(=O)Nc1ccc(-c2ccc3nccn3c2)cc1	0	52	0	0
COc1ccc(/C=C/c2ccc3cccc(O)c3n2)cc1Br	0	62	0	0
C=CCn1c(COc2ccccc2)nnc1SCC(=O)c1ccc(-c2ccccc2)cc1	0	-	0	-
CCc1nc2c(OCc3cc(Cl)cc(Cl)c3)cccn2c1N(C)C(=O)Nc1ccccc1OC	0	0	0	0
O=C(CNC(=O)c1ccc2c(c1)OCCO2)N/N=C/c1ccc(O)cc1O	0	71.5	0	0
Cc1cccc(NC(=O)c2nc[nH]c2C(=O)NCCCNC(=O)c2[nH]cnc2C(=O)Nc2cccc(C)c2)c1	0	62	0	0
Cc1cc(C)c2cc3c(N)c(C(=O)N4CCc5ccccc5C4)sc3nc2c1	0	49	0	0
CCOC(=O)CN(C(=O)COc1nc(-c2ccccc2)cc(C)c1C#N)c1ccc(C)cc1	0	0	0	0
N#Cc1c(NC(=O)C2CC(c3ccccc3Cl)=NO2)sc2c1CCC2 (stereo unspecified)	0	0	0	0
COc1ccc(/C=N/NC(=O)c2nc(-c3ccccc3)cc(-c3ccccc3)n2)cc1O	0	51	0	0
COc1ccccc1-c1cc(C(=O)NC(C)C)no1	0	0	0	0
Cc1ccccc1NC1=NS(=O)(=O)c2ccccc21	0	0	0	0
CCCCN(Cc1nc2ccccc2c(=O)[nH]1)C(=O)CN1C(=O)NC2(CCCCC2)C1=O	0	83	0	0
CCOc1ccc(/C=N/Nc2cc(N3CCOCC3)nc(C)n2)c(O)c1	0	78	0	0
Cc1ccc2ccc(C(Nc3cccc(C(F)(F)F)c3)c3cccnc3)c(O)c2n1 (stereo unspecified)	0	84	0	0
O=C(/C=C/c1ccc(Cl)cc1)NC(=S)Nc1ccc(C(=O)O)cc1	10.8	0	0	0
COc1ccc(-c2c(C(=O)c3ccccc3)[nH]c(N)c2C(=O)c2c[nH]c3ccccc23)cc1OC	0	-	0	-
COc1ccccc1-c1csc(C(C)(O)c2ccccc2)n1 (stereo unspecified)	0	0	0	0
CCOC(=O)N1C(=O)NC(=O)C1c1ccccc1 (stereo unspecified)	0	0	0	0
C=CCn1c(CNc2ccc(C)cc2)nnc1SCC(=O)N/N=C/c1ccc(O)cc1O	0	68	0	0
O=C(CCc1nc2ccccc2c(=O)[nH]1)NNC(=O)COc1cccc(F)c1	0	96	0	0
CCN(CC(=O)Nc1ccc(OC)cc1)C(=O)CCc1nc2ccccc2c(=O)[nH]1	0	90	0	0
CCCNC(=O)c1cc(C2CCCCN2C(=O)c2ccc3ccccc3c2)on1 (stereo unspecified)	0	0	0	0
O=c1[nH]c(-c2cccnc2)nc2ccccc12	0	47.0	0	0
COc1ccc(CC(=O)N(Cc2ccccc2)c2ccccc2)cc1S(=O)(=O)N1CCOCC1	0	69.0	0	0
COc1ccc(CSc2nnc(SCC(=O)Nc3ccc(S(N)(=O)=O)cc3)s2)cc1	0	-	0	-
O=C(CSc1nc2ccccc2o1)NCc1n[nH]c(=O)c2ccccc12	0	57.0	0	0
C/C(=N\NC(=O)c1ccc(Cn2cc(Br)cn2)o1)c1ccc(NC(=O)c2ccoc2C)cc1	0	0	0	0
CN(CC(=O)Nc1cccc(F)c1)C(=O)Cc1n[nH]c(=O)c2ccccc12	0	74	0	0
CC1Cc2ccccc2N1C(=S)NC(=O)c1cccc(Br)c1 (stereo unspecified)	0	69	0	0
